Most compounds without a hit are left out; they make up all but 0.45% or so of the library.
QS inhibitor: S. aureus quorum sensing inhibitors, primary screen, RNAIII-GFP reporter, flow cytometry. S. aureus RN6390 RNAIII-GFP reporter, AIP-induced, flow cytometry 3 h. inhibition, % at 2 µM. 0.3% of 24,000 active;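 active = share of bacteria positive for the green fluorescent reporter and its mean brightness both inhibited by 50% or more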;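 note: 0% = AIP-stimulated control and 100% = unstimulated bacteria without AIP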
26S disassembly: inhibitors of ATP-driven 26S proteasome dissociation, primary screen, biochemical, bead-based flow cytometry, GFP-tagged proteasome; AID 751, 2007; anti-FLAG beads, GFP-proteasome disassembly; 0.2% of 24,000 active; inhibition of disassembly, % (no concentration beside the values);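 active = inhibition of disassembly above about 33%, limit read from the data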;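 note: plate controls were ATP control with full disassembly for no effect and ATP-gamma-S intact proteasomes for full effect; higher percent means more bead fluorescence retained so stronger block of disassembly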
Active calls of the source: *.

SMILES	QS inhibitor	26S disassembly
CN1C2C=C3C(C#N)=C(N)C(C#N)(C#N)[C@@H](c4ccc(Cl)cc4)[C@@H]3C1CC2 (some centres undefined)	-4	-1
COc1ccc(-c2nc3ncccn3c2Nc2ccc3c(c2)OCCO3)cc1	-1	0
CC1CCCN(C(C(=O)Nc2ccc3c(c2)OCCO3)c2ccccc2)C1 (centres undefined)	99*	-1
COc1ccc(N(CC(=O)Nc2nc3ccc(C)cc3s2)S(=O)(=O)c2c(C)nn(C)c2C)cc1	66*	1
Oc1ccc(-c2nc3ncccn3c2Nc2ccc3c(c2)OCCO3)cc1	83*	0
Cc1ccc(C2CC(c3ccc(C)cc3)n3nc(N)nc3N2)cc1 (centres undefined)	-2	-1
Cc1ccccc1NC(=O)CN(C)S(=O)(=O)c1cccc2cccnc12	0	-1

Bioassay records (PubChem)
